Inconclusive results are not listed. Activity calls are given as the source filed them. Unless noted, calls come from the whole dose curve.
Tests used:
[1] = Nuclear factor erythroid 2-related factor 2/antioxidant responsive element (Nrf2/ARE) small molecule agonists: qHTS cell viability counter screen in human keratinocytes (AID 1919968; active = well fitted curve in the direction sought with a large enough effect in the repeat runs; an effect the other way counts as inactive or inconclusive; note: nearly all actives have a fitted effect of over 55% in size)
How it was run: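 Stably transfected HaCaT (KeratinoSens), 1,500/well. Test agents in DMSO were applied for 23 h, 37 C/5% CO2. CellTiter-Fluor was incubated 1 h before the fluorescence read.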

[2] = Nuclear factor erythroid 2-related factor 2/antioxidant responsive element (Nrf2/ARE) small molecule agonists: luciferase reporter gene qHTS assay in human keratinocytes (AID 1919969); note: nearly all actives have a fitted effect of over 35% in size
[3] = molecular target: Gonadotropin-releasing hormone receptor (Homo sapiens) (UniProt P30968); test: Human gonadotropin-releasing hormone receptor (GnRHR) small molecule agonists, calcium flux assay in GnRHR-HEK293 cells (AID 1920063); note: nearly all actives have a fitted effect of over 35% in size
How it was run: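 Stable human GnRHR HEK293 line. 18 h plating, then calcium dye for 1 h at 37 C. Agonist-mode compound addition from DMSO stocks; fluorescence monitored 3 min.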

[4] = molecular target: KiSS-1 receptor (Homo sapiens) (UniProt Q969F8); test: Human kisspeptin (KISS1R) small molecule agonists, calcium flux assay in KISS1R-HEK293 cells (AID 1920064; active = well fitted curve in the direction sought with a large enough effect in the repeat runs; an effect the other way counts as inactive or inconclusive)
How it was run: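 After overnight (18 h) culture at 37 C/5% CO2, human KISS1R-HEK293 cells received calcium dye for 1 h, then test compound; emission at 540 nm (excitation 480 nm) was tracked for 3 min.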

[5] = G protein-coupled receptor (GPCR) small molecule agonists, calcium flux assay: HEK293 wild type cell line counter screen (AID 1920065)
How it was run: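 Following 18 h incubation at 37 C/5% CO2, plates got calcium dye for 1 h; compounds, ATP or DMSO were then pinned in and fluorescence followed kinetically (480/540 nm).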

[6] = p53 small molecule agonists, cell-based qHTS assay with human liver microsomes (AID 1963577)
How it was run: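 Cells carrying a p53-responsive bla reporter were rested 5 h (37 C, 5% CO2) before compound transfer. Human liver microsomes plus NADPH, 0.5 mg/mL final apiece, supplied metabolism during the 16 h 37 C exposure.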

[7] = p53 small molecule agonists, cell-based qHTS assay with rat liver microsomes (AID 1963578)
How it was run: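 Fluorescence from a beta-lactamase reporter under a p53 response element was measured after cells had been incubated 16 h at 37 C with test compound and rat liver microsomes plus NADPH (0.5 mg/mL final each).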

[8] = p53 small molecule agonists, cell-based qHTS assay with human liver microsomes: qHTS cell viability counter screen (AID 1963579); note: nearly all actives have a fitted effect of over 45% in size
How it was run: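 Seed p53RE-bla cells at 4,000 per well; incubate 5 h at 37 C; add compound, human liver microsomes and NADPH; incubate 16 h at 37 C; add CellTiter-Glo; after 30 min at room temperature, read luminescence.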

[9] = p53 small molecule agonists, cell-based qHTS assay with rat liver microsomes: qHTS cell viability counter screen (AID 1963580); note: nearly all actives have a fitted effect of over 45% in size
How it was run: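 Counter screen for cytotoxicity under metabolic activation: rat liver microsomes and NADPH, 0.5 mg/mL final each, added with compounds to p53RE-bla HCT-116 cells; 16 h at 37 C, then ATP luminescence read.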

[10] = p53 small molecule agonists, cell-based qHTS assay: qHTS cell viability counter screen (AID 1963581); note: nearly all actives have a fitted effect of over 45% in size
How it was run: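 qHTS counter screen: 16 h compound exposure at 37 C of p53RE-bla HCT-116 cells (4,000 per well, seeded 5 h prior), cell viability by ATP luminescence.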

[11] = p53 small molecule agonists, cell-based qHTS assay (AID 1963582; active = well fitted activation curve with a large enough effect in the signal ratio in the repeat runs, not every such curve was filed as active; the % refers to the signal ratio)
How it was run: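 Measured: fluorescence from cleaved LiveBLAzer substrate. System: p53RE-bla cells, 16 h compound treatment at 37 C, 2 h substrate step at room temperature.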

[12] = molecular target: 5-hydroxytryptamine receptor 2A (Homo sapiens) (UniProt P28223); test: 5-hydroxytryptamine receptor 2A (HTR2A) small molecule antagonists, cell-based qHTS assay (AID 1963586); note: nearly all actives have a fitted effect of over 45% in size
How it was run: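 CHO cells stably expressing human HTR2A were plated for 18 h at 37 C, then loaded with calcium dye for 1 h. Compounds were preincubated 5 min at room temperature before DOI (4 nM solution) was added. Kinetic fluorescence was read for 3 min.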

[13] = molecular target: 5-hydroxytryptamine receptor 2A (Homo sapiens) (UniProt P28223); test: 5-hydroxytryptamine receptor 2A (HTR2A) small molecule agonists, cell-based qHTS assay (AID 1963587); note: nearly all actives have a fitted effect of over 30% in size
How it was run: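 HTR2A-CHO cells, plated 18 h at 37 C/5% CO2, dye-loaded 1 h at 37 C; compounds in DMSO added by pin tool (agonist mode). Intracellular calcium flux read as kinetic fluorescence on FDSS over 2 min at 1 s intervals.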

[14] = molecular target: Muscarinic acetylcholine receptor M1 (Homo sapiens) (UniProt P11229); test: Cholinergic receptor muscarinic 1 (CHRM1) small molecule antagonists, cell-based qHTS assay (AID 1963588); note: nearly all actives have a fitted effect of over 40% in size; note: potency is the fitted concentration of half-maximal effect
How it was run: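 Compounds were tested at 15 concentrations in three independent runs. Dye-loaded CHRM1-CHO cells were exposed 5 min at room temperature before stimulation by acetylcholine added at 50nM. Intracellular calcium was read kinetically on FDSS for 3 min.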

[15] = molecular target: Muscarinic acetylcholine receptor M1 (Homo sapiens) (UniProt P11229); test: Cholinergic receptor muscarinic 1 (CHRM1) small molecule agonists, cell-based qHTS assay (AID 1963589); note: nearly all actives have a fitted effect of over 35% in size
How it was run: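 Kinetic fluorescence (1 s intervals) of calcium-sensitive dye in human M1 CHO cells after compound addition; cells pre-incubated 18 h at 37 C/5% CO2 and dye-loaded 1 h.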

[16] = cAMP Responsive Elements (CRE) small molecule agonists, cell-based qHTS assay (AID 1963590)
How it was run: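 Test agents in DMSO were incubated 3 h at 37 C/5% CO2 with CRE-bla HEK 293T cells seeded 18 h earlier; LiveBLAzer B/G FRET substrate was added and read after 2 h at room temperature.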

[17] = cAMP Responsive Elements (CRE) small molecule antagonists, cell-based qHTS assay (AID 1963591; active = well fitted inhibition curve with a large enough effect in the signal ratio in the repeat runs, not every such curve was filed as active; the % refers to the signal ratio)
How it was run: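 Reporter line CRE-bla HEK 293T in dialyzed-FBS DMEM; cells preincubated 18 h, treated 3 h with compound plus NKH477 (0.25 uM final); LiveBLAzer FRET, 2 h RT.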

[18] = molecular target: Beta-2 adrenergic receptor (Homo sapiens) (UniProt P07550); test: Adrenergic beta2 receptor (ADRB2) small molecule antagonists, cell-based qHTS assay (AID 1963592); note: series mostly up to about 92 µM; nearly all actives have a fitted effect of over 50% in size
How it was run: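 Assay format: CHO-ADRB2 cells, 18-20hr seeding at 37C/5% CO2, then compound plus 1nM isoproterenol agonist mix for 0.5hr RT. Homogeneous time-resolved fluorescence cAMP detection after 1hr, expressed as 665/615 nm ratio.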

[19] = molecular target: Beta-2 adrenergic receptor (Homo sapiens) (UniProt P07550); test: Adrenergic beta2 receptor (ADRB2) small molecule agonists, cell-based qHTS assay (AID 1963593);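 note: CHO cells stably overexpressing human ADRB2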
How it was run: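 CHO cells stably over-expressing ADRB2 were plated overnight at 37C, then dosed with compounds plus a stimulation mix containing 100uM IBMX and 25uM Ro-20-1724 for 0.5hr at room temperature. cAMP was measured by HTRF competition, 1hr.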

[20] = molecular target: D(2) dopamine receptor (Homo sapiens) (UniProt P14416); test: Dopamine D2 receptor (DRD2) small molecule agonists, cell-based qHTS assay (AID 1963594); note: nearly all actives have a fitted effect of over 35% in size
How it was run: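 HEK293 cells stably expressing DRD2 were cultured 24 h at 37 C, then given Ro20-1724 (0.1 mM final) and compounds for 10 min at room temperature. NKH477 (200nM) was then added for 30 min. cAMP was read by HTRF.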
% is set by controls: 0 for no effect and ±100 for the full control effect.

Sequence of Muscarinic acetylcholine receptor M1 (Homo sapiens) (P11229 whole entry, looked up): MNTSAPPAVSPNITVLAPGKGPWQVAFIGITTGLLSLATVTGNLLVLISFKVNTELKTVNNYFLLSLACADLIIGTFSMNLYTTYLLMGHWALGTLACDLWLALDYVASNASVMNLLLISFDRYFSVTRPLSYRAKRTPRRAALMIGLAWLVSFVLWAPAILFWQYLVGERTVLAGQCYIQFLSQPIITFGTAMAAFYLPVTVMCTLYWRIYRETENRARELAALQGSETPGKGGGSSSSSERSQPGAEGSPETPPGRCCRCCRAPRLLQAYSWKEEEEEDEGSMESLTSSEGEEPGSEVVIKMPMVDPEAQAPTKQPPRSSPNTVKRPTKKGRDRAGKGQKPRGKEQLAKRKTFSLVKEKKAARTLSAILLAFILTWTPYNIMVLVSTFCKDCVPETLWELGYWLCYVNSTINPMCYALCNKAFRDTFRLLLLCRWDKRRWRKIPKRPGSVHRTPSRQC
Sequence of D(2) dopamine receptor (Homo sapiens) (P14416 whole entry, looked up): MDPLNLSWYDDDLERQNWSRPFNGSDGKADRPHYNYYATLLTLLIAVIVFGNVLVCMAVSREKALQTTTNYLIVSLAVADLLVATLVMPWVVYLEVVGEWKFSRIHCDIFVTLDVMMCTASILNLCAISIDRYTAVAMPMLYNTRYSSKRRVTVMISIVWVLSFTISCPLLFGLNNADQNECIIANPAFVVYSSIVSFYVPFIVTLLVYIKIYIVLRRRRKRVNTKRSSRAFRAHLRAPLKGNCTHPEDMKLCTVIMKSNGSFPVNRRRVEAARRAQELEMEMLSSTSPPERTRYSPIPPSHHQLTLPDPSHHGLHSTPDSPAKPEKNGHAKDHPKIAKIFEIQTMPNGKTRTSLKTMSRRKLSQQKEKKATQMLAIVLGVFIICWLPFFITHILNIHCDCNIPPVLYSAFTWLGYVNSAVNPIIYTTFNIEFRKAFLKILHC
Sequence of Gonadotropin-releasing hormone receptor (Homo sapiens) (P30968 whole entry, looked up): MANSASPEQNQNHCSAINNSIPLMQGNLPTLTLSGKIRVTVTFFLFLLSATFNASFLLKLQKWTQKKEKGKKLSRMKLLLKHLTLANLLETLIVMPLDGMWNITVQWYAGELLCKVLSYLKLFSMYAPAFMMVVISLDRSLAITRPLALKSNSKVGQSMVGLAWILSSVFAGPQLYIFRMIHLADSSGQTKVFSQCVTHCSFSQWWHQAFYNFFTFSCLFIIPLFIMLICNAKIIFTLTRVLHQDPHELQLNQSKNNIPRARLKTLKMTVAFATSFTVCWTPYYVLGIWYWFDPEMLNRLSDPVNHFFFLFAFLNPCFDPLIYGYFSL
Sequence of KiSS-1 receptor (Homo sapiens) (Q969F8 whole entry, looked up): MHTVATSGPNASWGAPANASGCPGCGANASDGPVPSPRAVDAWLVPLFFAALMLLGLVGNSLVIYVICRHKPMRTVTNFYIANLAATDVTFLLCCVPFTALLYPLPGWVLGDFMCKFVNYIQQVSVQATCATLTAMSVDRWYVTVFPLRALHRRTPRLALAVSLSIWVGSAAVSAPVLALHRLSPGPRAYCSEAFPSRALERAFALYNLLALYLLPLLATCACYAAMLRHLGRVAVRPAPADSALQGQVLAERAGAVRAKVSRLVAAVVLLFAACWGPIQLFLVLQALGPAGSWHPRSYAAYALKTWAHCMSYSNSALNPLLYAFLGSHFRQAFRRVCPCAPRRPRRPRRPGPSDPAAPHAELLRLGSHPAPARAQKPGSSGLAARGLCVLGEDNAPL
Sequence of Beta-2 adrenergic receptor (Homo sapiens) (P07550 whole entry, looked up): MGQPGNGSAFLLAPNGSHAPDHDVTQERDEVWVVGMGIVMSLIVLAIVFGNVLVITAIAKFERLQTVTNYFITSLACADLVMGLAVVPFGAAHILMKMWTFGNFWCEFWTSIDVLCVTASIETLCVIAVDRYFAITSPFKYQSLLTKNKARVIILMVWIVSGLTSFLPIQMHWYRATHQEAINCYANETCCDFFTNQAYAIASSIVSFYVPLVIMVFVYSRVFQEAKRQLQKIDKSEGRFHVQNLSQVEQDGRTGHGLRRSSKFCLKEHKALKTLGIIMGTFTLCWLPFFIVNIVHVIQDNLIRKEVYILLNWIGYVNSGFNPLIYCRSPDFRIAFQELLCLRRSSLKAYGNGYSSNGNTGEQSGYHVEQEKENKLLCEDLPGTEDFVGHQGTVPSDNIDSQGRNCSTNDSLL
Sequence of 5-hydroxytryptamine receptor 2A (Homo sapiens) (P28223 whole entry, looked up): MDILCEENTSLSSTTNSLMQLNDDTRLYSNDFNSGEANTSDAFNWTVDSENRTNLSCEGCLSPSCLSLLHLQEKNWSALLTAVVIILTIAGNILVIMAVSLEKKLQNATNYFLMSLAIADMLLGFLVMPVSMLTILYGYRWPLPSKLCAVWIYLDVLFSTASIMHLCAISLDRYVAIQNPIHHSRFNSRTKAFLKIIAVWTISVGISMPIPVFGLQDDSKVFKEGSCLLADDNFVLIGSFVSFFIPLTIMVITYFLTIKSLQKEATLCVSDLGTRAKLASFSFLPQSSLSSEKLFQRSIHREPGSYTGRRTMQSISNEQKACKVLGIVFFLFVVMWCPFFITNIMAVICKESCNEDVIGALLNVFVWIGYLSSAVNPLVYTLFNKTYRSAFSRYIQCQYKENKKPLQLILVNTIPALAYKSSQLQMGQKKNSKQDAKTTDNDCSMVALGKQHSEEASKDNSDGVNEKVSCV

CCSC(=O)N(CC(C)C)CC(C)C
inactive: Potency [1] | Potency [2] | Potency [3] | Potency [4] | Potency [5] | Potency [6] | Potency [7] | Potency [8] | Potency [9] | Potency [10] | Potency [11] | Potency [12] | Potency [13] | Potency [14] | Potency [15] | Potency [16] | Potency [17] | Potency [18] | Potency [19] | Potency [20]

CCN1C(=O)c2ccccc2C1Nc1ccc(OCCN2CCCCC2)cc1 (stereo not given)
inactive: Potency [1] | Potency [2] | Potency [3] | Potency [4] | Potency [5] | Potency [6] | Potency [7] | Potency [8] | Potency [9] | Potency [10] | Potency [11] | Potency [12] | Potency [13] | Potency [15] | Potency [16] | Potency [17] | Potency [18] | Potency [19] | Potency [20]
active: Potency [14] 3.65 µM

CC12CCC(C(=O)C1=O)C2(C)C (stereo not given)
inactive: Potency [1] | Potency [2] | Potency [3] | Potency [4] | Potency [5] | Potency [6] | Potency [7] | Potency [8] | Potency [9] | Potency [10] | Potency [11] | Potency [12] | Potency [13] | Potency [14] | Potency [15] | Potency [16] | Potency [17] | Potency [18] | Potency [19] | Potency [20]

CCCCCCCCCC(C)=O
inactive: Potency [1] | Potency [2] | Potency [3] | Potency [4] | Potency [5] | Potency [6] | Potency [7] | Potency [8] | Potency [9] | Potency [10] | Potency [11] | Potency [12] | Potency [13] | Potency [14] | Potency [15] | Potency [16] | Potency [17] | Potency [18] | Potency [19] | Potency [20]

O=S(=O)(O)c1ccc2c(N=Nc3ccc(S(=O)(=O)O)c4ccccc34)c(O)c(S(=O)(=O)O)cc2c1
inactive: activity change, negative = cytotoxicity [1] -5.59% [at 8.39 µM] | activity, positive = activation [2] -0.366% [at 8.39 µM] | activity change [3] 18.3% [at 5.22 µM, hits give high values] | activation [4] 0.398% [at 6.97 µM] | activation [5] 6.05% [at 5.23 µM] | activation [6] -6.7% [at 5.99 µM] | activation [7] -0.431% [at 5.99 µM] | activity change, negative = cytotoxicity [8] -6.02% [at 5.99 µM] | activity change, negative = cytotoxicity [9] -3.24% [at 5.99 µM] | activity change, negative = cytotoxicity [10] -2.08% [at 5.99 µM] | activation [11] -3.84% [at 5.99 µM] | activity, negative = inhibition [12] 0.404% [at 5.62 µM] | activation [13] 12.5% [at 7.02 µM] | activity, negative = inhibition [14] -10.6% [at 5.58 µM] | activation [15] 2.33% [at 6.97 µM] | activation [16] -1.25% [at 8.39 µM] | activity change, negative = inhibition [17] -1.96% [at 8.39 µM] | activity change, negative = inhibition [18] -2.48% [at 8.39 µM] | activation [19] -0.404% [at 8.39 µM] | activation [20] -0.0629% [at 8.39 µM]

CC(C)OCCO
inactive: Potency [1] | Potency [2] | Potency [3] | Potency [4] | Potency [5] | Potency [6] | Potency [7] | Potency [8] | Potency [9] | Potency [10] | Potency [11] | Potency [12] | Potency [13] | Potency [14] | Potency [15] | Potency [16] | Potency [17] | Potency [18] | Potency [19] | Potency [20]

CS(=O)(=O)O
inactive: Potency [1] | Potency [2] | Potency [3] | Potency [4] | Potency [5] | Potency [6] | Potency [7] | Potency [8] | Potency [9] | Potency [10] | Potency [11] | Potency [12] | Potency [13] | Potency [14] | Potency [15] | Potency [16] | Potency [17] | Potency [18] | Potency [19] | Potency [20]
